# Assay results taken from PubChem BioAssay AID1159580 (chemical genetic matrix, 2015).
# Among all 5,500 compounds or so, about 2,000 (36%) were called active. About 18% were inconclusive and are not listed. The list shows a part of the results. A number with no mark means an inactive call. Cut-off read from the data, not from the text of the source: active = normalized growth mostly below about 0.91 (no sharp cut-off); inconclusive = no clear call, values can overlap the other calls; inactive = mostly above about 0.92.
# Assay: chemical genetic growth profiling, strain panel (AID 1159580);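 note: tested at 20 µM; growth read once vehicle control cultures reached saturation at 30 °C; 1 = growth at the plate median or of vehicle wells; lower values mean less growth of the strain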
# Settings: S. cerevisiae deletion strains, growth OD
smiles,measurement,setting,value
CC(/C=N\O)=N/Nc1ccccc1,normalized growth,"locus YAL013W, strain DEP1, hits give low values",0.969
same,normalized growth,"locus YBR229C, strain ROT2, hits give low values",0.938
same,normalized growth,"locus YDL101C, strain DUN1, hits give low values",1.01
same,normalized growth,"locus YDL134C, strain PPH21, hits give low values",0.975
same,normalized growth,"locus YDR150W, strain NUM1, hits give low values",0.932
same,normalized growth,"locus YEL061C, strain CIN8, hits give low values",0.953
same,normalized growth,"locus YGR078C, strain PAC10, hits give low values",0.961
same,normalized growth,"locus YHR030C, strain SLT2, hits give low values",0.774
same,normalized growth,"locus YHR087W, strain rtc3, hits give low values",0.916
same,normalized growth,"locus YJR043C, strain POL32, hits give low values",0.974
same,normalized growth,"locus YJR075W, strain HOC1, hits give low values",0.954
same,normalized growth,"locus YKL190W, strain CNB1, hits give low values",0.887 (active)
same,normalized growth,"locus YLR039C, strain RIC1, hits give low values",0.324 (active)
same,normalized growth,"locus YLR058C, strain SHM2 (second series), hits give low values",0.979
same,normalized growth,"locus YLR085C, strain ARP6, hits give low values",0.793
same,normalized growth,"locus YLR262C, strain YPT6, hits give low values",0.253 (active)
same,normalized growth,"locus YML094W, strain GIM5, hits give low values",0.841 (active)
same,normalized growth,"locus YMR219W, strain ESC1, hits give low values",0.955
same,normalized growth,"locus YMR263W, strain SAP30, hits give low values",0.967
same,normalized growth,"locus YNL153C, strain GIM3, hits give low values",0.973
same,normalized growth,"locus YNL298W, strain CLA4 (second series), hits give low values",0.923
same,normalized growth,"locus YNL322C, strain KRE1, hits give low values",1.01
same,normalized growth,"locus YNR030W, strain Alg12, hits give low values",0.951
same,normalized growth,"locus YOL006C, strain TOP1, hits give low values",0.527 (active)
same,normalized growth,"locus YPL055C, strain LGE1, hits give low values",1.05
same,normalized growth,"locus YPL241C, strain CIN2, hits give low values",0.907
same,normalized growth,"locus YPR135W, strain CTF4, hits give low values",0.889
